Where “and” joins values, the source holds several entries; their conditions need not be identical. Identical values can stand only once. Calls of active or inactive are those of the source.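 The calls were made as follows, unless noted: active = compounds whose cell count with miR-34 switched on is under 0.7 times the count with it off; inactive = the rest.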
Assays:
[1] = yeast 75Q aggregation reduction – 75Q-TubU reporter (AID 1593); conditions: Yeast 75Q polyglutamine aggregation reporter
[2] = blockers of cytochrome c efflux from mitochondria – biochemical, purified mitochondria (AID 1603); conditions: stronger effect = lower value;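 also: mouse liver mitochondria challenged with calcium chloride; signal normalized to the plate average as 100%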
[3] = polyglutamine aggregate formation blockers (AID 1604); conditions: polyglutamine-induced protein aggregation inhibition assay; stronger effect = higher value; tested at 2.5 µM
[4] = Wnt pathway potentiators raising nuclear beta-catenin – imaging, WNT3A-conditioned medium, mouse C2C12, NPC library, primary screen (AID 1117326; in the data active = nuclear beta-catenin stimulation mostly above about 4.2%, no sharp cut-off; inactive = mostly below about 10%); conditions: stronger effect = higher value
[5] = stimulators of insulin release from INS-1E, primary screen, cell-based, 5 mM glucose, NPC library (AID 1117329;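 active = compound raises insulin release from rat beta cells at 5 mM glucose, no numeric limit stated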); conditions: rat INS-1E insulin secretion, at 10 µM, stronger effect = higher value
[6] = growth inhibition of GSK3B-pretreated HCT116 cells – cell-based, CellTiter-Glo, 0.2 to 20 µM (AID 1117336;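 active = compounds lowering colon cancer cell viability after pretreatment blocking the GSK3B kinase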); conditions: HCT116 viability after GSK3B inhibitor, at 20 µM, stronger effect = higher value
[7] = inhibition of endothelial tube formation, primary screen, imaging, VEGF stimulated, CD31 staining, tube area, NPC library (AID 1117340;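 active = compound that reduces growth-factor-driven endothelial tube area in a mixed cell culture, no cutoff stated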); conditions: VEGF-stimulated ADSC/ECFC co-culture, at 10 µM, stronger effect = higher value
[8] = GLP1 release stimulators, primary, NCI-H716, NPC library (AID 1117341;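 active = compound raises GLP1 secretion from the human gut endocrine cells, with no numeric limit stated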); conditions: NCI-H716 cells, at 10 µM, stronger effect = higher value
[9] = HCT116 colon cancer cell growth inhibition, primary screen, CellTiter-Glo luminescence, NPC library (AID 1117342;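 active = compounds that lower survival of HCT116 colon cancer cells in the luminescence readout, no numeric limit stated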); conditions: at 20 µM (top of the series)
[10] = reduced SW480 viability measured with CellTiter-Glo, NPC library, primary (AID 1117343;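 active = compounds that lower viability of the colon cancer cells in the luminescence readout, with no numeric limit stated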); conditions: CellTiter-Glo luminescence; at 20 µM (top of the series)
[11] = NPC library primary testing for decreased DLD-1 cell viability via CellTiter-Glo (AID 1117346;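 active = compounds that lower survival of DLD-1 colon cancer cells in the luminescence readout, no cutoff given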); conditions: DLD-1 viability, CellTiter-Glo luminescence; at 20 µM (top of the series)
[12] = biological target: 6-phosphogluconate dehydrogenase, decarboxylating (Homo sapiens) (UniProt P52209); assay: inhibition of human phosphogluconate dehydrogenase – biochemical, recombinant enzyme, NADPH absorbance, primary screen (AID 1159550;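 active = at least 20% inhibition of 6-phosphogluconate dehydrogenase activity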); conditions: recombinant 6PGD, NADPH absorbance 341 nm; at 10 µM; stronger effect = higher value
[13] = EMT-state selective cytotoxicity in co-culture – imaging, PC-3E GFP, TEM4-18 mCherry, primary screen (AID 1345086;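 active = compounds killing one labelled cell type while sparing the other, by normalised counts and ratio limits, not self-fluorescent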;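 as to all read-outs here: cells exposed to compound for 72 h before imaging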;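 as to red/green cell ratio (normalised): normalised mesenchymal count divided by normalised epithelial count so high means epithelial killing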); conditions: PC-3E GFP / TEM4-18 mCherry co-culture, imaging cell counts, at 1 µM; for red/green cell ratio (normalised): actives lie on both sides
[14] = tested on: Aerobactin synthetase IucA (Klebsiella pneumoniae hvKP1); assay: IucA enzyme inhibition, primary screen, biochemical, Spectrum library (AID 1346200; call rule not given here;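 also: 100% = wells without compound and 0% = wells lacking enzyme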); conditions: malachite green pyrophosphate, A620, at 8 µM, stronger effect = lower value
[15] = viability loss with induced miR-34 in A549 – imaging, A549 dox-inducible miR-34, nuclei and caspase counts, primary screen (AID 1347080); conditions: A549 miR-34 inducible, Hoechst nuclei count, 48 h
[16] = biological target: Mitogen-activated protein kinase 7 (Homo sapiens) (UniProt Q13164); assay: Gal4-ERK5 driven luciferase induction – cell-based, HTS, primary screen (AID 1508626;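 active = luciferase signal above three times the same-plate solvent-only control wells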;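 also: luciferase driven by Gal4-ERK5 fusion binding five Gal4 sites before minimal TATA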); conditions: HeLa Gal4-ERK5 transactivation, 18 h, at 5 µM, stronger effect = higher value
[17] = galactose survival enhancers in mitochondrial complex I cybrids – cell-based, galactose medium, ATP luminescence, primary screen (AID 1645843;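 active = z-score of at least 1.8 in each of two replicates, scored against plate mean and spread of sample wells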;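 also: positive z means more ATP and so rescue of galactose-driven cybrid death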); conditions: complex I mutant cybrid cells, 72 h, stronger effect = higher value
[18] = P. berghei load reduction in hepatocytes – cell-based, HepG2, luciferase luminescence, HepG2 viability, primary screen (AID 624349; in the data active = parasite load remaining mostly below about 12%, no sharp cut-off; inactive = mostly above about 10%;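 also: 100% = mean of DMSO negative control wells on the same plate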); conditions: P. berghei liver stage in HepG2, luciferase luminescence, concentration not given here; parasite load remaining: stronger effect = lower value; viability: measured here: HepG2 viability without parasites
[19] = MELAS cybrid and Rieske KO viability enhancers – cell-based, MELAS cybrids, Rieske KO mouse fibroblasts, CellTiter-Glo, primary screen (AID 1508586;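 active = mean z-score across replicates of 1.96 or higher in either the MELAS or the Rieske mutant cell line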;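 also: z relative to plate mean and SD of compound and empty wells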); conditions: low glucose
[20] = biological target: NAD(+) hydrolase SARM1 (Homo sapiens) (UniProt Q6SZW1); assay: blocking NAD cleavage by SARM1 SAM-TIR – cell lysate, NAD-Glo luminescence (AID 1508614;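 active = compound whose remaining NAD level is above about 45 nM, limit read from the data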;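 also: higher remaining NAD means stronger inhibition of SARM1 NADase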); conditions: SAM-TIR HEK293T lysate NADase, at 1 µM, stronger effect = higher value
[21] = measured here: epithelial PC-3E GFP cell survival
[22] = measured here: mesenchymal TEM4-18 mCherry cell survival
[23] = measured here: relative caspase fold change +Dox/-Dox
[24] = measured here: total cells with miR-34 induction, stronger effect = lower value
[25] = measured here: total cells without miR-34 induction
[26] = MELAS cybrid survival, CellTiter-Glo 48 h, stronger effect = higher value
[27] = Rieske KO mouse fibroblast survival, CellTiter-Glo 72 h

Chain of 6-phosphogluconate dehydrogenase, decarboxylating (Homo sapiens) (P52209 whole entry, looked up): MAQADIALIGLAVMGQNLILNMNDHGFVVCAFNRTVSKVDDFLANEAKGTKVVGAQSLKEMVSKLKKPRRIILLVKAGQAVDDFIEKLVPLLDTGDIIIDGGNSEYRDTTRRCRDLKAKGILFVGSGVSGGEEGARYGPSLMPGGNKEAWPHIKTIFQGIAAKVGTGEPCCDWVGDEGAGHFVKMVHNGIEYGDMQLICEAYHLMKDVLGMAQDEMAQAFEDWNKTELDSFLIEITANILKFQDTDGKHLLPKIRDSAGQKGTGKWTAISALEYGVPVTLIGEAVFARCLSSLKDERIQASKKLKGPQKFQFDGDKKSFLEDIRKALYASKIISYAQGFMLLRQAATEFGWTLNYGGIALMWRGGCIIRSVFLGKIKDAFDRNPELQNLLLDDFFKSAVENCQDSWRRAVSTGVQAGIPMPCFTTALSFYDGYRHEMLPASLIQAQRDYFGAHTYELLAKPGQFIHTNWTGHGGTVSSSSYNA
Chain of NAD(+) hydrolase SARM1 (Homo sapiens) (Q6SZW1 whole entry, looked up): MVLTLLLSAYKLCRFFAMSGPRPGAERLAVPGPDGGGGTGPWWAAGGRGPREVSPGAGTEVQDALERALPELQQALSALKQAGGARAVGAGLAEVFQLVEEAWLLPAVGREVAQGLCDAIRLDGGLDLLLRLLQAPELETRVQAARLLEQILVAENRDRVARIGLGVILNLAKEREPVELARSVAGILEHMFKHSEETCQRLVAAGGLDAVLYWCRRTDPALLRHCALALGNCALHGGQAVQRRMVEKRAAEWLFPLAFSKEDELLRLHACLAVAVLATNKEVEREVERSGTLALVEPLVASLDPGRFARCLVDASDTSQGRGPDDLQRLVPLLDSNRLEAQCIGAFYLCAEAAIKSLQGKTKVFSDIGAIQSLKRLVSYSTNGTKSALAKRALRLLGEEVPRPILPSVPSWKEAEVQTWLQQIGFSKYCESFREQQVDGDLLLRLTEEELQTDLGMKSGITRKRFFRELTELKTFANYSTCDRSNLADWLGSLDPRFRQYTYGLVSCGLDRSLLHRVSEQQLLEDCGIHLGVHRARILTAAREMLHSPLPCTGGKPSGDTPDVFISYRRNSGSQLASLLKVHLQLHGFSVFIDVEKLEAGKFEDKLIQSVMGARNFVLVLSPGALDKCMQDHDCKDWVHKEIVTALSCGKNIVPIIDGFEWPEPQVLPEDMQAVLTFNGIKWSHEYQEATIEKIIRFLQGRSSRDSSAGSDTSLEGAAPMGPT
Chain of Mitogen-activated protein kinase 7 (Homo sapiens) (Q13164 whole entry, looked up, the tested form may be a part): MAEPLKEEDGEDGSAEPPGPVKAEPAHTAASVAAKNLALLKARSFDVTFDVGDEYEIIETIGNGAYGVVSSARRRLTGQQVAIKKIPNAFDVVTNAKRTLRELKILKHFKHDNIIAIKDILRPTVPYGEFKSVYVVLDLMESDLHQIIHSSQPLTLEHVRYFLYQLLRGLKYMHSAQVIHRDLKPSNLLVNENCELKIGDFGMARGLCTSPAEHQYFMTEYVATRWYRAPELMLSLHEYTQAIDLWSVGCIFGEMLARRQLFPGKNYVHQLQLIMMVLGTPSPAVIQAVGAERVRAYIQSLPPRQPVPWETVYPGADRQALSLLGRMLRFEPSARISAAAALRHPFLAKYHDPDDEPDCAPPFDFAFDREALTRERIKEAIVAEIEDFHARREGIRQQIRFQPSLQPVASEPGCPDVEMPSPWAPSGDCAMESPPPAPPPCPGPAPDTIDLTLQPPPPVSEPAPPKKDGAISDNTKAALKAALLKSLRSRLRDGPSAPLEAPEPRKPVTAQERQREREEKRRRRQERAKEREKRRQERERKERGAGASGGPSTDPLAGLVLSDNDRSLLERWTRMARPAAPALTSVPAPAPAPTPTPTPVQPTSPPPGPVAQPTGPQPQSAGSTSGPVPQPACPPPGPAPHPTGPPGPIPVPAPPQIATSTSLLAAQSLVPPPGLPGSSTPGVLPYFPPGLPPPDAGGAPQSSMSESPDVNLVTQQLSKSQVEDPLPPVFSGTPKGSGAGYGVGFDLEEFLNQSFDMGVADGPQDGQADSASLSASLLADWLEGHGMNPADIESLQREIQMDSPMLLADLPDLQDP

For C=C(C)[C@H]1Cc2c(ccc3c2O[C@@H]2COc4cc(OC)c(OC)cc4[C@@H]2C3=O)O1, the score [1] was 3.23, the cytochrome c release ratio [2] was 1.15 and the inhibition of aggregation [3] was 33.3%. The nuclear beta-catenin stimulation ([4]; at 10 µM) was 92.8% (active), the nuclear beta-catenin stimulation ([4]; stimulation, at 2 µM) was 43.8% and the insulin secretion stimulation [5] was -0.1% (inactive). The viability decrease [6] was 4.4% (inactive), the tube area decrease [7] was 107% (active) and the GLP1 secretion stimulation [8] was 2.2% (inactive). For the same compound, the inhibition of viability [9] was 60.6% (active), the viability decrease (inhibition) [10] was 88.3% (active) and the viability decrease (inhibition) [11] was 83.4% (active). The inhibition [12] was 10.4% (inactive), the red/green cell ratio (normalised) [13] was 1.19 (inactive) and the normalised cell number [13, 21] was 0.27. For the same compound, the normalised cell number [13, 22] was 0.32, the activity remaining [14] was 92.3% (inactive) and the fold change ([15]; stronger effect = lower value) was 1.11 (inactive). It also gave a fold change [15, 23] of 0.665, a cell count [15, 24] of 1680 and a cell count [15, 25] of 1510. For the same compound, the luciferase signal [16] was 52 AU (inactive) and the z-score [17] was -1.29 (inactive).
In the case of CC(C)(C)NCC(O)c1ccccc1Cl (configuration not stated), the score [1] is reported as 1.29, the cytochrome c release ratio [2] is reported as 0.96 and the inhibition of aggregation [3] is reported as 72.5%. For the same compound, the parasite load remaining [18] was 85.5% (inactive) and 23.5% (inactive), the viability [18] was 91.9% and 68.5% and the nuclear beta-catenin stimulation ([4]; at 10 µM) was -0.7% (inactive). The nuclear beta-catenin stimulation ([4]; stimulation, at 2 µM) was -0.7%, the insulin secretion stimulation [5] was -1.2% (inactive) and the viability decrease [6] was -32.4% (inactive). For the same compound, the tube area decrease [7] was 5.2% (inactive), the GLP1 secretion stimulation [8] was 0.9% (inactive) and the inhibition of viability [9] was -0.17% (inactive). For the same compound, the viability decrease (inhibition) [10] was -2.1% (inactive), the viability decrease (inhibition) [11] was -14.4% (inactive) and the inhibition [12] was 14% (inactive). For the same compound, the red/green cell ratio (normalised) [13] was 0.9 (inactive), the normalised cell number [13, 21] was 1.07 and the normalised cell number [13, 22] was 0.97. The activity remaining [14] was 102% (inactive), the fold change ([15]; stronger effect = lower value) was 0.985 (inactive) and 0.856 (inactive) and the fold change [15, 23] was 1.26 and 1.33. For the same compound, the cell count [15, 24] was 10200 and 9170, the cell count [15, 25] was 10400 and 10700 and the z-score [19, 26] was -0.495 (inactive) and -0.187 (inactive). The z-score [19, 27] was 0.0224 and -0.446, the remaining NAD [20] was 10 nM (inactive) and the luciferase signal [16] was 24 AU (inactive). For the same compound, the z-score [17] was 0.29 (inactive) and 0.245 (inactive).
For Cc1ncc(CNC(=O)N(CCCl)N=O)c(N)n1, the parasite load remaining [18] was 130% (inactive), the viability [18] was 90.7% and the nuclear beta-catenin stimulation ([4]; at 10 µM) was 3% (inactive). For the same compound, the nuclear beta-catenin stimulation ([4]; stimulation, at 2 µM) was -0.9%, the insulin secretion stimulation [5] was 0.3% (inactive) and the viability decrease [6] was -0.8% (inactive). The tube area decrease [7] was 28.9% (inactive), the GLP1 secretion stimulation [8] was -6% (inactive) and the inhibition of viability [9] was -0.1% (inactive). For the same compound, the viability decrease (inhibition) [10] was 10.9% (inactive), the viability decrease (inhibition) [11] was 1.8% (inactive) and the inhibition [12] was 2.15% (inactive). The red/green cell ratio (normalised) [13] was 0.95 (inactive), the normalised cell number [13, 21] was 0.91 and the normalised cell number [13, 22] was 0.86. For the same compound, the activity remaining [14] was 107% (inactive), the fold change ([15]; stronger effect = lower value) was 0.981 (inactive) and the fold change [15, 23] was 1.12. The cell count [15, 24] was 6420, the cell count [15, 25] was 6540 and the remaining NAD [20] was 10 nM (inactive). For the same compound, the luciferase signal [16] was 100 AU (inactive) and the z-score [17] was -0.62 (inactive).
With COc1ccc(OC)c(C(O)C(C)N)c1 (configuration not stated) the nuclear beta-catenin stimulation ([4]; at 10 µM) was -1.8% (inactive), the nuclear beta-catenin stimulation ([4]; stimulation, at 2 µM) was -1.1% and the insulin secretion stimulation [5] was -0.1% (inactive). The viability decrease [6] was 4% (inactive), the tube area decrease [7] was -6.6% (inactive) and the GLP1 secretion stimulation [8] was -3.9% (inactive). For the same compound, the inhibition of viability [9] was -3% (inactive), the viability decrease (inhibition) [10] was -2.5% (inactive) and the viability decrease (inhibition) [11] was -4.2% (inactive). For the same compound, the inhibition [12] was 11.8% (inactive), the red/green cell ratio (normalised) [13] was 0.84 (inactive) and the normalised cell number [13, 21] was 1.33. The normalised cell number [13, 22] was 1.11, the activity remaining [14] was 103% (inactive) and the fold change ([15]; stronger effect = lower value) was 1.09 (inactive) and 0.79 (inactive) and 0.922 (inactive). The fold change [15, 23] was 1.23 and 1.51 and 0.904, the cell count [15, 24] was 11000 and 8690 and 11600 and the cell count [15, 25] was 10000 and 11000 and 12600. The z-score [19, 26] was 0.379 (inactive), the z-score [19, 27] was 0.108 and the remaining NAD [20] was 10 nM (inactive). The luciferase signal [16] was 104 AU (inactive) and the z-score [17] was 0.13 (inactive).

Source: PubChem BioAssay
